Source: PubChem (NMMLSC)
ABCB6 inh MLPCN: ABCB6 transporter inhibitors, primary screen, K562-ABCB6 cells, flow cytometry, MLPCN library. actives 0.19% (n = 360,000). K562-ABCB6 porphyrin accumulation, 1 h; stronger effect = lower value. fluorescence ratio to DMSO, % at 10 µM. ATP-binding cassette sub-family B member 6 (Homo sapiens), Q9NP58;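 active means fluorescence ratio to DMSO below 75%, the collection mean minus 3 SD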;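 further: signal is porphyrin accumulated inside mitochondria; lower ratio means ABCB6 inhibition with less porphyrin fluorescence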
Myeloid diff MLP: induction of myeloid progenitor differentiation, primary screen, cell-based, flow cytometry, MLPCN library. AID 624256, 2012. ER-HoxA9 myeloid progenitors, lysozyme-GFP differentiation. actives 1% (n = 360,000). calls only at 10 µM;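 active means normalized GFP-positive differentiation at or above the plate's own cutoff, the solvent-only control mean plus 3 SD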;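 further: cells exposed to compound for four days before flow analysis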
Exocytosis inh: LAMP-1 surface exposure blockers, TALL-104 cells – cell-based, flow cytometry, MLPCN library, primary screen | TALL-104 LAMP-1 surface exposure; cells stimulated with thapsigargin and PMA | inhibition, % at 10 µM | actives 0.66% (n = 360,000) | AID 651702, 2012;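 active means inhibition above about 55%, limit read from the data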
Exocytosis CP01: inhibitors of lytic granule exocytosis, confirmation, TALL-104 cells, flow cytometry, Cherry Pick01. shares compounds with Exocytosis inh. LAMP-1 externalization; stimulated with PMA plus thapsigargin. inhibition, % at 10 µM. actives 11% (n = 1,500); in the data active means inhibition above about 60%
A number is an active result; - = inactive; . = no result shown. Shown are actives, neighbours in structure and some others; about 1.8% of the full set was active somewhere.

SMILES	ABCB6 inh MLPCN	Myeloid diff MLP	Exocytosis inh	Exocytosis CP01
O=C1/C(=C\c2cc3c(cc2Cl)OCO3)N2CCC1CC2	-	-	-	.
CCCN1CCc2cccc3c2[C@H]1Cc1ccc(O)c(O)c1-3	-	-	101	-
O=C(CCNC(=O)N1C[C@H]2C[C@@H](C1)c1cccc(=O)n1C2)Nc1ccc(F)cc1	-	-	-	.
CCCCN1CCC(O)(c2ccccc2)C(C(=O)c2ccccc2)C1 (stereo unspecified)	-	-	-	.
O=P(Nc1ccccc1)(Oc1ccccc1)Oc1ccccc1	-	-	-	.
COC(=O)c1ccc(NC(=O)CSc2nc3ccc(N4C(=O)C5C6C=CC(C6)C5C4=O)cc3s2)cc1 (stereo unspecified)	-	-	81	85
O=C1/C(=C\c2ccc(Cl)cc2Cl)N2CCC1CC2	-	-	65	-
CC(C)(C)C(=O)N1Cc2cc(N3CCCCC3)ccc2-n2nncc2C1	-	-	-	.
Cc1cccc(NP(=O)(Oc2ccccc2)Oc2ccccc2)c1C	-	-	58	-
COC(=O)C1=C(c2ccc(C(C)=O)cc2)C[C@@H]2CC[C@H]1N2C(=O)NC1CCCCC1	-	-	65	-
CN(C)CCN(CC1CCCN(Cc2ccccc2F)C1)C(=O)Cc1ccccc1F (stereo unspecified)	-	-	-	.
CN1C(=O)C2C[C@@]3(Br)c4ccccc4N(OOSc4ccccc4)[C@H]3N2C(=O)[C@@H]1Cc1ccccc1 (stereo partly specified)	-	-	-	.
N[C@H](CO)Cc1ccccc1	-	-	-	.
COc1ccc(CC(=O)N(CCN(C)C)CC2CCCN(Cc3ccccc3F)C2)cc1 (stereo unspecified)	-	-	63	-
COC(=O)C1=C(c2ccc3ccccc3c2)C[C@@H]2CC[C@H]1N2C(=O)NC1CCCCC1	-	-	-	.
Clc1cc(Cl)cc(NC2=NCCS2)c1	-	-	-	.
CC(Cc1ccccc1)NCC(=O)Nc1cc(N(C)C)nc2ccccc12 (stereo unspecified)	-	-	62	-
CCC1(c2ccccc2)C(=O)NC(=S)NC1=O	-	-	-	.
CC(Cc1ccccc1)NCc1ccccc1O (stereo unspecified)	-	-	-	.
COc1ccc2c(c1O)-c1c(OC)c(OC)cc3c1[C@H](C2)N(C)CC3	-	-	-	.
CN1CCC(O)(c2cccs2)C(C(=O)c2cccs2)C1 (stereo unspecified)	-	-	75	-
